Giardia kill: kills Giardia lamblia; Giardia lamblia trophozoite viability; activity change, % at 7.66 µM, hits read low; 340,000 tested, 0.15% active; AID 540267; in the data active = activity change below about -80%; inconclusive = between about -30% and that limit;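 note: parasites exposed to compound for two days anaerobically before the ATP read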
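Killing of trophozoites was scored by loss of ATP luminescence after a 48 hrs anaerobic exposure to compounds at 37 deg C, using 100 cells per well.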
FBPA coupling cs: inhibits coupling enzyme system, counter-screen for aldolase hits. coupling enzyme system counterscreen, AmpLite Red fluorescence. activity change, negative = inhibition, % at 58.2 µM, hits read low. 290,000 tested, 0.67% active. AID 2472; in the data active = activity change below about -30%
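Fluorescence at 525 nm excitation and 598 nm emission measured inhibition of the coupled detection system without aldolase. Compounds (at 57.5 uM final) were preincubated 10 min at room temperature with coupling enzyme reagent before a 20 min substrate/AmpLite Red step.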
ELG1 repair inh: ELG1-dependent DNA repair inhibition | AID 504467 | Potency, µM (titrated, usually from 46.1 µM), without a hit: at the highest dose activity change, negative = inhibition, usual class: inhibitors | 330,000 tested, 2.3% active | HEK293T ELG1-luciferase reporter, luminescence, 16 h; DNA damage induced by 5-fluorouridine; note: potency is the fitted concentration of half-maximal effect; nearly all actives have a fitted effect of over 55% in size
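In this reporter screen, reduction of luminescence relative to DMSO vehicle indicated activity. Compounds and 5-fluorouridine were added together to 2,000 cells per well, incubated for 16 hr at 37 °C, then developed with ONE-Glo.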
Sfp PPTase inh: Sfp phosphopantetheinyl transferase inhibition; Q9F4F7; Biochemical Sfp PPTase activity, qHTS; Potency, µM, inactives show largest response in the series, negative = inhibition, actives largely listed as inhibitors; 310,000 tested, 3.5% active; AID 1490;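 note: the enzyme is Sfp with the accession as filed and its product quenches rhodamine fluorescence; potency is the fitted concentration of half-maximal effect; 0% = enzyme reaction without inhibitor and -100% = no enzyme wells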
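Sfp 15 nM + cpd, 15 min RT; start w/ rhodamine-CoA 5 uM, BHQ-2-YbbR 12.5 uM (final); 50 mM Hepes pH 7.6, 10 mM MgCl2, 0.01% NP-40, 0.01% BSA; read 525/598 nm at 0 and 30 min.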
* marks the source's active call; other numbers are inactive results; ? = inconclusive; . = not tested or not shown. This is a sample that favours compounds with a hit; in the whole collection about 5.5% have one here. Unless noted, calls come from the whole dose curve; as a rule, active = well fitted curve in the direction sought with a large enough effect; inconclusive = small, poorly fitted or top-dose-only effect, or another doubt; inactive = no such curve, though single readings can be large; an effect the other way counts as inactive or inconclusive. Unless noted, % is set by controls: 0 for no effect and ±100 for the full control effect.

SMILES	Giardia kill	FBPA coupling cs	ELG1 repair inh	Sfp PPTase inh
CCOC(=O)C(C#N)(Cc1ccc2ccccc2n1)Cc1ccc2ccccc2n1	18	.	.	.
COC(=O)c1ccc(NC(=O)c2cc3sccc3n2C)cc1	-2	.	10%	45µM*
O=C(NC1CCCC1)C(c1ccncc1)N(Cc1ccco1)C(=O)c1ccc(-c2ccccc2)[nH]1 (stereo not given)	0	2	-4%	?
CCCNC(=O)CS(=O)(=O)Cc1nc(-c2cccc(OC)c2)oc1C	-5	5	-14%	12%
Cc1cc(NC(=O)CCCSc2nc(-c3ccco3)cc(C(F)(F)F)n2)n(-c2ccccc2)n1	10	-2	16µM*	9%
N#CCCN(C(=S)NC(=O)c1ccco1)c1ccccc1F	8	2	11%	22µM*
CCOC(=O)C1CCCN(CC(=O)Nc2c(F)c(F)c(F)c(F)c2F)C1 (stereo not given)	48	7	?	9%
COc1cc2c(cc1/C=C/C(=O)O)OC(C)C2 (stereo not given)	-9	-3	11%	8%
CCOc1ccc(NC(=O)c2ccc(F)c(S(=O)(=O)N3CCN(c4ccccn4)CC3)c2)cc1	-16	0	9.2µM*	14%
CCN(CC)S(=O)(=O)c1ccc2[nH]c(=O)cc(C(=O)NCC3CCCO3)c2c1 (stereo not given)	-1	.	5%	.
COc1ccccc1NOC(=O)CCOc1ccccc1	2	.	.	.
CCn1c(-c2ccc(OC)c(OC)c2)n[nH]c1=S	0	0	19%	?
CCN(CC)CCNC(=O)c1cc2c(-c3ccc(Cl)cc3)nn(C)c2s1	16	3	?	-3%
CC1CCN(CCCNC(=O)c2ccc3c(=O)n(Cc4ccc(Cl)cc4)c(=S)[nH]c3c2)CC1	15	3	10%	79µM*
O=C1CSC(=Nc2cccc([N+](=O)[O-])c2)N1	-8	-1	7%	8%
Cc1ccc(C#CC[N+]2(CC#Cc3ccc(C)cc3)CCCCC2)cc1	-11	0	12µM*	-8%
FC(F)(F)c1cc(NC(=S)NC23CC4CC(CC(C4)C2)C3)cc(C(F)(F)F)c1	.	1	.	9%
O=C1c2c([N+](=O)[O-])cc([N+](=O)[O-])cc2S(=O)N1Cc1ccccc1 (stereo not given)	11	1	-3%	50µM*
N#Cc1c(N2CCN(c3ccc(F)cc3)CC2)nc(N)c2c(N)nc3c(c12)CC(=O)N3C1CC1	17	-16	0%	4%
COc1ccc(-c2cc3nc(-c4ccccc4)cc(N4CCC(O)CC4)n3n2)cc1	5	-3	16µM*	-15%
CC(C)c1ccc(NC(=O)C2CCN(c3ncnc4c3nc3n4CCCCC3)CC2)cc1	-24	-2	?	-11%
COc1ccc(CNCCc2ccc(Cl)cc2)cc1OCc1ccccc1	5	0	15µM*	-29%
Cc1ccc(NC(=O)Nc2ccc3c(c2)nc(C)n3C)cc1	-5	1	?	9%
C/C=C(\C)C(=O)C[Si](C)(C)c1ccccc1	.	0	.	-14%
COc1ccc(-c2ccc(-c3nc4c(c(=O)[nH]c(=O)n4Cc4ccccc4)n3C)o2)c([N+](=O)[O-])c1	-15	2	5.8µM*	10µM*
SMILES	Giardia kill	FBPA coupling cs	ELG1 repair inh	Sfp PPTase inh
CN1/C(=C\C(=O)CSc2cccc[n+]2[O-])C(C)(C)c2ccccc21	3	4	-4%	16µM*
O=C(/C=C/c1ccc([N+](=O)[O-])cc1)/C=C/c1ccco1	.	-1	?	50µM*
COc1ccc(O)c(/C=N/Nc2nc(Nc3ccccc3)nc(-n3nc(C)cc3C)n2)c1	-6	-4	2.6µM*	3%
O=C1NC(=S)S/C1=C\c1cccc([N+](=O)[O-])c1	-10	.	.	.
COc1ccc2cc(CN(CC3CCCO3)C(=O)Nc3ccccc3OC)c(=O)[nH]c2c1 (stereo not given)	-25	-2	7.3µM*	4%
O=C(NCc1nc2ccccc2[nH]1)C1=C[C@@H](c2csc3ccccc23)C[C@@H](OCCCCO)O1	1	0	23µM*	5%
BrC(=C\c1ccccc1)/C=N/Nc1nc(N2CCOCC2)nc(N2CCOCC2)n1	16	1	16µM*	-5%
COc1ccc(NC(=O)Nc2cccc3c2O[C@H](CN(C)S(=O)(=O)c2ccc(OC)cc2)[C@@H](C)CN([C@H](C)CO)C3=O)cc1	-12	.	21µM*	.
S=c1[nH]nc(C2CCCCC2)n1/N=C/c1ccccc1Cl	14	-3	1%	63µM*
COCCCn1c(-c2ccc(S(=O)(=O)N3CCOCC3)cc2)csc1=Nc1ccccc1	-10	-1	6.5µM*	-7%
O=C(Nc1ccc2oc(-c3cccnc3)nc2c1)c1cc2ccccc2o1	-20	-3	18µM*	-4%
O=C(NCc1ccccn1)c1cc2n(n1)C(C(F)(F)F)CC(c1ccco1)N2 (stereo not given)	-1	-8	-2%	13µM*
CCCC(=O)Nc1sc(Cc2ccccc2)c(C)c1C(N)=O	6	-7	?	13µM*
O=C(Nc1cccc(C(F)(F)F)c1)C1CCN(S(=O)(=O)c2ccc(N3CCCC3=O)cc2)CC1	-7	.	-25%	10%
Cc1ccc(C(=O)NC(=S)N2CCN(C)CC2)cc1Br	-5	-3	?	-1%
O=S(=O)([O-])CCC[n+]1c(SCCCS(=O)(=O)O)sc2ccc(Cl)cc21	15	12	7%	3.2µM*
CCC1(CC)NC(=O)N(CC(=O)Nc2ccc(C)cc2C)C1=O	-10	.	26%	.
CCOc1cc(CNCCc2ccc(S(N)(=O)=O)cc2)cc(Cl)c1OCc1ccccc1	-11	2	0%	3.5µM*
N#Cc1c(-c2ccccc2)c(C#N)c2nc3ccccc3n2c1N	14	-2	-15%	10%
Cc1ccc(NC(=O)CCN2CC(C)OC(C)C2)cc1 (stereo not given)	8	0	23%	4%
C=CCNC(=O)c1c(CSc2ccc(Cl)cc2)noc1C(=O)NCc1ccccc1	5	.	.	.
Cc1ccc(S(=O)(=O)/N=C(/Nc2c(C)cccc2C)c2ccccc2)cc1	3	.	-2%	.
CCN(CC)S(=O)(=O)c1ccc(N2CCOCC2)c(NC(=O)COc2ccccc2C#N)c1	7	-1	9.2µM*	?
COc1cccc(NC(=O)C2CC(=O)N=C(N)S2)c1 (stereo not given)	-6	3	0%	24%
COc1cc(/C=C/C(=O)OCC(=O)Nc2cc(C)on2)ccc1OCC#N	10	.	?	.
O=C(O)CSc1sc(=S)sc1SCC(=O)O	6	14	7%	79µM*
O=c1c2ccccc2nc(/C=C/c2ccc([N+](=O)[O-])o2)n1CCCO	-88*	0	15µM*	7%
COc1ccc(CC(=O)Nc2cccc3ccccc23)cc1OC	3	1	-19%	10%
CCc1ccccc1NC(=O)CN(C)C(=O)c1cc(C2CC2)nc2c1cnn2C(C)C	7	.	2%	.
Cc1ccc2[nH]c(C(=O)N/N=C/c3ccccc3O)c(C)c2c1	20	1	2.3µM*	21%
